# Reference: the supplement of paper PMC6555819
# How the values were obtained:
# Assay in all cases: PBM binding z-score (relative to random genomic background probes); higher = stronger binding; sequences stand for … in GC…GCGATTGACAGCGTAGAATGAAGG
# [1] = system: PPARg:RXRa DBDmut IVT, anti-RXR (DBD mutation: RXRa K156A/R161A, NR concentration 270 nM, RXRa partner concentration 90 nM)
# Procedure, shortened: (§1)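 Binding buffer was PBS pH 7.4 with 2% milk, 0.02% Triton X-100, 1 mM DTT, 0.2 mg/mL BSA and 0.4 mg/ml salmon testes DNA. In it, ligand-free nuclear receptor dimers were incubated 1 h on custom Agilent 4×180K protein-binding microarrays carrying double-stranded probes. Antibodies against each partner (one per run) detected binding, and z-scores were calculated against random background probes after regression normalization of scanned fluorescence.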
# [2] = system: PPARg:RXRa IVT, anti-PPARg (NR concentration 270 nM, RXRa partner concentration 90 nM)
# Procedure, shortened: as §1
# [3] = system: PPARg DBDmut:RXRa IVT, anti-PPARg (DBD mutation: PPARg1 K132A/R137A, NR concentration 270 nM, RXRa partner concentration 90 nM)
# Procedure, shortened: as §1
# [4] = system: PPARg DBDmut IVT, anti-PPARg (DBD mutation: PPARg1 K132A/R137A, NR concentration 270 nM)
# Procedure, shortened: as §1
# [5] = system: PPARg homodimer (NR concentration 180 nM)
# Procedure, shortened: as §1
# [6] = system: PXR:RXRa (NR concentration 270 nM, RXRa partner concentration 90 nM)
# Procedure, shortened: as §1
# [7] = system: PXR homodimer (NR concentration 270 nM)
# Procedure, shortened: as §1
# [8] = system: RARa:RXR (NR concentration 270 nM, RXRa partner concentration 90 nM)
# Procedure, shortened: as §1
# [9] = system: RARa homodimer (NR concentration 270 nM)
# Procedure, shortened: as §1
# [10] = system: RARb:RXRa (NR concentration 270 nM, RXRa partner concentration 90 nM)
# Procedure, shortened: as §1
# [11] = system: RARb homodimer (NR concentration 270 nM)
# Procedure, shortened: as §1
# [12] = system: RARg:RXRa (NR concentration 270 nM, RXRa partner concentration 90 nM)
# Procedure, shortened: as §1
# [13] = system: RARg homodimer (NR concentration 270 nM)
# Procedure, shortened: as §1
# [14] = system: RXRa DBDmut IVT, anti-RXR (DBD mutation: RXRa K156A/R161A, NR concentration 90 nM)
# Procedure, shortened: as §1
# [15] = system: RXRa homodimer (NR concentration 180 nM)
# Procedure, shortened: as §1
# [16] = system: THRa:RXRa (NR concentration 90 nM, RXRa partner concentration 90 nM)
# Procedure, shortened: as §1
# [17] = system: THRa homodimer (NR concentration 90 nM)
# Procedure, shortened: as §1
# [18] = system: VDR:RXRa (NR concentration 270 nM, RXRa partner concentration 90 nM)
# Procedure, shortened: as §1
# [19] = system: VDR homodimer (NR concentration 270 nM)
# Procedure, shortened: as §1
Sequence,PBM binding z-score [1],PBM binding z-score [2],PBM binding z-score [3],PBM binding z-score [4],PBM binding z-score [5],PBM binding z-score [6],PBM binding z-score [7],PBM binding z-score [8],PBM binding z-score [9],PBM binding z-score [10],PBM binding z-score [11],PBM binding z-score [12],PBM binding z-score [13],PBM binding z-score [14],PBM binding z-score [15],PBM binding z-score [16],PBM binding z-score [17],PBM binding z-score [18],PBM binding z-score [19]
ATCGAAAAGTCGTGAGGTGAGTATACAGAAAGGC,-0.639,0.331,0.929,1,0.473,0.0533,-0.117,0.486,0.556,0.552,0.17,0.561,0.564,-0.691,0.466,1.68,1.14,-0.173,-0.0663
CCTAGTTGGACAAGGTCACACACGCTATAGGTAC,0.793,2.52,0.526,0.701,3.15,3.9,1.97,4.4,2.1,3.85,4.19,4.24,4.16,1.75,4.4,3.93,3.3,4.08,3.14
TCTAGTTGGTCAAAGGTCACACACTCGAAATGCG,3.69,6.56,2.18,2.02,6.43,6.12,1.83,7.45,3.65,5.09,5.02,7.09,6.36,2.05,7.71,4.06,1.95,5.37,2.94
CGTACTGGGCCATCAGGTCATTGATATCAACGTT,5.01,4.86,0.473,-0.333,1.12,1.67,0.831,1.88,-0.122,1.93,2.7,2.08,2.17,0.587,1.44,3.17,3.18,1.97,1.98
ATCTCTAGGTAAGACTTAGTTCAGTGAAGAACGC,1.88,1.57,0.722,0.771,1.4,0.684,0.67,0.614,1.01,0.573,1.05,0.21,0.357,0.325,0.128,0.798,0.858,0.582,0.617
TCGAGTAGGGTAGGGGCATTCAGAATGGCGTCGA,1.02,1.33,-0.123,1.32,0.484,0.566,0.395,0.405,0.0821,0.666,0.89,-0.0257,-0.315,0.328,0.411,0.763,0.794,0.426,0.663
ATATGTAGGTTAAATCCGGGTCATTCAGGCTATG,7.28,7.3,2.58,2.7,2.38,4.32,1.9,4.3,0.415,2.51,3.23,4.91,2.25,1.1,3.3,4.46,2.71,4.63,2.5
TCTGCTAGGTCAACGATGGTCCGCTAATCTGCTA,4.07,4,-0.429,0.0666,0.694,0.998,-0.847,1.91,-0.449,3.91,2.94,3.75,4.7,1.2,2.3,2.56,0.713,1.14,-0.413
TTTTGTAGATCAAAGGTTAAGAAAGCCGAAGCCT,1.61,3.98,0.975,1.12,1,2.05,-0.0288,3.17,0.339,2.07,1.49,1.74,0.912,-0.536,3.39,1.3,-0.617,1.41,-0.0263
GATACAGGGTCAGCTATAGGCCAGAGTATGGAAA,1.05,2.31,0.261,0.123,1.68,2.14,-0.0446,3.35,0.261,4.02,2.93,5.42,4.73,1.34,4.02,2.6,0.272,2.46,0.536
ACAGACAGGTGATGAAGGTAATTCAGGCTATCAT,0.125,0.521,0.823,0.3,0.3,-0.0311,-0.169,0.367,0.165,0.161,-0.0158,0.139,0.241,-0.19,0.13,0.514,0.165,0.0212,-0.369
GAGACAGGGTCAAGGCCAGAGTACGCGTATTGAT,1.79,2.9,0.251,-0.239,2,3.78,-0.543,4.4,0.471,4.2,3.45,5.32,5.34,1.95,6.25,3.52,1.06,4.4,1.98
CCGACTGGGGCAGAAAGGTAACCATACCATCCGG,1.07,1.73,-0.318,-1.27,0.0459,-0.419,-0.488,-0.0683,-0.0732,0.706,0.454,0.234,0.586,-1.12,0.166,0.0799,-0.606,-0.526,-0.291
TAGCCTTGGTCATTCAGGGGCCAGTATAGAAAGC,-0.687,0.278,-0.367,-0.339,-0.308,0.0515,-0.437,0.596,-0.818,1.44,1.09,2.02,0.792,-0.76,0.416,0.75,-0.852,-0.0829,-0.456
CGAACTAGGTCATCCAGGAGAGTGAATACATTGA,7.67,8.61,1.76,0.981,2.19,1.34,0.448,2.31,0.76,3.78,2.87,3.87,4.68,2.19,2.84,2.93,0.976,2.35,0.755
